Bioassay records from PubChem BioAssay.
Dicer inh = blocks human Dicer maturation of pre-miR-21 | z-score at 25 µM | cat-ELCCA pre-miR-21 Dicer processing, chemiluminescence; stronger effect = higher value | actives 6% (n = 47,000); in the data active means z-score above about 3, passing the limit was not always enough;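 further: higher signal means more uncleaved substrate so more Dicer inhibition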
A number is an active result; n = inactive; ! = not active in a repeat. The full list was thinned out, with hits kept by preference.

SMILES	Dicer inh
COc1ccc(NC(=O)c2cc3n(n2)C(C(F)(F)F)CC(c2ccco2)N3)cc1OC (centres undefined)	n
CC(C)Cc1ccc(C(=O)CC2OC(=O)c3ccccc32)cc1 (centres undefined)	n
Cc1cc(C)c(CN2C(=O)C(=O)c3ccccc32)cc1CN1C(=O)C(=O)c2ccccc21	3.61
Oc1c(C(c2ccncc2)N2CCOCC2)cc(Cl)c2cccnc12 (centres undefined)	n
C[C@]12C[C@H](O)[C@H]3[C@@H](CCC4=CC(=O)CC[C@@]43C)[C@@H]1CC[C@@H]2C(=O)CO	n
O=C1c2ccccc2S(=O)(=O)N1CCCCCN1C(=O)c2ccccc2S1(=O)=O	n
CC(C)(C)C(=O)OC[C@H]1O[C@@H](n2cnc3c(=O)[nH]cnc32)C[C@@H]1O	n
CN(C/C=C/C#CC(C)(C)C)Cc1cccc2ccccc12	n
CCOC(=O)c1ccc2c(c1)[C@@H]1C=CC[C@@H]1[C@H](c1cccc(OC)c1OC)N2	n
CC(=O)Nc1ccc(S(=O)(=O)Oc2c(Cl)cc(C)cc2Cl)cc1	4.5
CCOC(=O)c1c(NC(=O)Nc2sc(C)c(-c3ccccc3)c2C(=O)OCC)sc(C)c1-c1ccccc1	n
CC(C)C(=O)N(c1ccc2oc(=O)sc2c1)S(=O)(=O)c1ccc(Cl)cc1	n
O=C1CC(c2ccccc2)Oc2cc(Cl)ccc21 (centres undefined)	n
Cc1nc(-c2cnccn2)ncc1S(=O)(=O)c1ccc(Cl)cc1	n
Cc1ccc(C)n1-c1cc([N+](=O)[O-])ccc1N1CCN(S(=O)(=O)c2cn(C)cn2)CC1	4.8
O=C(CC1NCCNC1=O)Nc1cc(Cl)ccc1Cl (centres undefined)	n
CC(C)C(=O)N(c1ccc2oc(=O)sc2c1)S(=O)(=O)c1ccc(F)cc1	n
Brc1ccc(-c2ccc(/C=C/c3nc4ccccc4o3)o2)cc1	8.2
CC1(C)OC(=O)C(=Cc2ccc[nH]2)C(=O)O1	n
O=c1ccnc(SCc2ccc(Cl)cc2)[nH]1	n
NC(=O)c1cn(Cc2c(F)cccc2F)nn1	n
CCCCSC1=C(C#N)C(=O)NC(c2ccc(C(=O)O)cc2)S1 (centres undefined)	n
Fc1cc2[nH]c(=S)[nH]c2cc1Cl	4.2
CC(C)(C)NC(=O)c1cc(-c2ccccc2)c(C(F)(F)F)s1	n
COc1ccc(-c2nc(C#N)c(NCc3ccc(C)cc3)o2)cc1	n
SMILES	Dicer inh
Cc1csc(Nc2cccc3ccccc23)n1	3.27
COc1cc(C2C(C#N)=C(N)Oc3c2c(C)nn3-c2ccccc2)ccc1O (centres undefined)	n
C=CCOC(=O)Oc1ccc2c(=O)c(Oc3cc(C)ccc3C)coc2c1	n
CCCN(C(=O)CC#N)C(=O)Nc1ccccc1C	n
Cn1c2c(c(=O)n(C)c1=O)C(c1ccc(OC(=O)c3ccccc3)cc1)C1=C(N2)c2ccccc2C1=O (centres undefined)	7.1
CCN1C(=O)C(O)(CC(=O)c2ccc(C(C)C)cc2)c2cc(Br)ccc21 (centres undefined)	n
CCOC(=O)C1=C(Nc2ccc(OS(=O)(=O)c3ccccc3Cl)cc2)C(=O)N(C(C)(C)C)C1	n
Cc1ccc(C(=O)/C=C/Sc2nc3ccc(C)cc3[nH]2)cc1	n
CN(C)n1cccc1/C=C(\C#N)S(=O)(=O)c1ccccn1	n
Cc1cc(C)nc(NS(=O)(=O)c2ccc(Nc3nc(-c4cccnc4)cs3)cc2)n1	n
Cc1ccccc1-c1cc(=O)c2cc(Cl)ccc2o1	n
COC(=O)c1cnc(N/N=C\c2cccc(Cl)c2)nc1C(F)(F)F	n
NC(=O)c1c(NC(=O)c2ccc(Cl)cc2)sc2c1CCCC2	n
CCOC(=O)c1c[nH]c2c(-c3ccccc3)c(C(F)(F)F)sc2c1=O	n
O=C(O)CSCC(=O)NCc1csc2ccccc12	4.3
Cc1cc(O)c2c(c1)C(=O)c1cc(O)cc(O)c1C2=O	n
Cc1ccc(S(=O)(=O)NNC(=S)Nc2c(Cl)cccc2Cl)cc1	n
OCc1nc2ccccc2n1CC(O)COc1ccc(Cl)cc1 (centres undefined)	n
S=c1nc2sc3c(c2c(Nc2ccccc2)[nH]1)CCCC3	n
O=S(=O)(c1ccc(NC(=S)NC2CCCCC2)cc1)N1CCCCC1	n
Cc1noc(/C=C/c2ccc(N3CCCC3)cc2)c1[N+](=O)[O-]	3.3
CN(C)/C=C1\C(=O)N(C)N=C1c1ccccc1O	n
NNC(=S)Nc1ccccc1Cl	n
Cc1cc(C(=O)O)nc2ccccc12	n
CC1=C(C(=O)OCC(C)C)C(c2ccc3c(c2)OCO3)C2=C(CC(c3ccccc3)CC2=O)N1 (centres undefined)	n
SMILES	Dicer inh
O=C(Nc1cccc(O)c1)c1cc2n(n1)C(C(F)(F)F)CC(c1ccco1)N2 (centres undefined)	3.3
Cn1nnnc1SCCNCc1cc(Cl)ccc1OCc1ccccc1Cl	n
CC(C)CCOc1cccc(C2c3c(oc4ccccc4c3=O)C(=O)N2c2nncs2)c1 (centres undefined)	n
NC(=S)c1cnn2c(-c3cccc(C(F)(F)F)c3)ccnc12	n
COC(=O)C1=NOC2C(=O)N(c3ccc(OC)cc3)C(=O)C12 (centres undefined)	n
CC1=C(C(=O)Nc2ccccn2)C(c2ccc(Br)cc2)n2nc(-c3ccccc3)nc2N1 (centres undefined)	n
COc1cccc2c1OC(CC(C)C)N1N=C(c3ccccc3O)CC21 (centres undefined)	8.3
CC(C)c1ccc(CNc2nc3ccccc3n2CCN2CCOCC2)cc1	4.8
CN(C)C(=O)/N=N/C(=O)N(C)C	n
CSC1=N/C(=C/c2ccco2)C(=O)N1	n
Cc1onc(-c2c(F)cccc2Cl)c1C(=O)N[C@@H]1C(=O)N2C(C(=O)O)C(C)(C)S[C@H]12 (some centres undefined)	n
Cc1cccnc1Nc1nc(-c2cccnc2)cs1	n
O=c1sc2ccccc2c(NCc2ccccc2)c1[N+](=O)[O-]	4.44
N#Cc1c(-c2cccs2)cc(-c2ccccc2)[nH]c1=S	n
O=C(Nc1ccc(F)cc1)c1cc2ccccc2o1	n
CCCc1cc(=O)[nH]c(=S)[nH]1	n
Fc1ccc(N/N=C/Cc2nnnn2-c2ccccc2)c(F)c1	3.9
O=[N+]([O-])c1ccc(/C=C/C2Oc3ccccc3C3CC(c4cccs4)=NN23)o1 (centres undefined)	6.5
Cn1nnnc1SCCNCc1ccc(Br)cc1	n
COC(=O)c1ccc(CSc2ccccc2NC(=S)Nc2cccc(C(F)(F)F)c2)o1	4.4
O=C1NC(=S)N/C1=C/c1cccs1	4.1
Cc1ccc(C(c2ccc(C)o2)c2ccc(C)o2)cc1	n
O=C(O)c1ccc2c(c1)[C@@H]1C=CC[C@@H]1[C@H](c1ccccc1Br)N2	3.1
C/C(=N\NC(=O)O)c1ccc(Oc2ccccc2)cc1	n
CN(C)CCOc1ccc(/C(=C(/CCCl)c2ccccc2)c2ccccc2)cc1	n
SMILES	Dicer inh
CN(C)c1ccc(NC(=O)c2ccc(Cn3cc(Cl)cn3)o2)cc1	n
Cc1ccc(C2=CC(c3ccccc3)n3ncnc3N2)cc1 (centres undefined)	n
C/C(=N\OC(=O)c1ccccc1)c1cnn(-c2cc(C(F)(F)F)cc(C)n2)c1C	n
O=C(CC1(O)C(=O)Nc2ccc(Cl)cc21)c1cccc2ccccc12 (centres undefined)	n
CCC(C)OC(=O)C(C)Oc1ccc2c(=O)c(Oc3cccc(C)c3)coc2c1 (centres undefined)	n
Cc1ccc(S(=O)(=O)N(C)CCOCCN(C)S(=O)(=O)c2ccc(C)cc2)cc1	n
COc1ccc(Cl)cc1NC(=O)Nc1nnc(C2CC2)s1	n
CCOC(=O)c1c(C)n(S(C)(=O)=O)c2ccc(N(C(=O)c3ccco3)S(C)(=O)=O)cc12	n
Oc1cc2c(cc1C(c1ccc(C(F)(F)F)cc1)N1CCOCC1)OCO2 (centres undefined)	6.5
CC1CC(=O)N(c2ccccc2OC(F)(F)F)C1=O (centres undefined)	n
COCCOc1ccc(NC(=O)c2ccc(Cl)c(Cl)c2)cc1	n
Clc1ccc(-c2nnnn2-c2ccc(Cl)cc2)cc1	n
CN(C(=O)N1c2ccccc2Sc2ccccc21)c1ccccc1	n
Nc1nc(CSc2ncccn2)nc(Nc2ccccc2)n1	n
Cc1[nH]c(=S)[nH]c(=O)c1Cc1c(F)cccc1Cl	n
COc1ccc(CCn2nnc3ccccc3c2=O)cc1OC	n
Cc1c(C(=O)Nc2cc(-c3ccc(Cl)cc3)[nH]n2)cnn1-c1ccc(Cl)cc1	n
CCOc1cc(C2C(C(=O)OCC3CCCO3)=C(C)NC3=C2C(=O)CCC3)ccc1OC(C)=O (centres undefined)	n
